Measurements reported in the supplement of paper PMC6555819.

Experiments:
Assay in all cases: PBM binding z-score (relative to random genomic background probes); higher = stronger binding; sequences stand for … in GC…GCGATTGACAGCGTAGAATGAAGG
[1] = test system: RARb homodimer (NR concentration 270 nM)
Procedure, shortened: (§1)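 Antibodies against each partner of ligand-free nuclear receptor dimers (one per run) detected binding on custom Agilent 4×180K protein-binding microarrays after 1 h incubation. The double-stranded probes had 34-nt variable regions carrying direct-repeat seeds, single-nucleotide variants, half-site ablations and random human genomic background sequences. Binding z-scores, from regression-normalized fluorescence, use the random background probes as reference.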

[2] = test system: RARg:RXRa (NR concentration 270 nM, RXRa partner concentration 90 nM)
Procedure, shortened: as §1

[3] = test system: RARg homodimer (NR concentration 270 nM)
Procedure, shortened: as §1

[4] = test system: RXRa DBDmut IVT, anti-RXR (DBD mutation: RXRa K156A/R161A, NR concentration 90 nM)
Procedure, shortened: as §1

[5] = test system: RXRa homodimer (NR concentration 180 nM)
Procedure, shortened: as §1

[6] = test system: THRa:RXRa (NR concentration 90 nM, RXRa partner concentration 90 nM)
Procedure, shortened: as §1

[7] = test system: THRa homodimer (NR concentration 90 nM)
Procedure, shortened: as §1

[8] = test system: VDR homodimer (NR concentration 270 nM)
Procedure, shortened: as §1

Row | Sequence | PBM binding z-score [1] | PBM binding z-score [2] | PBM binding z-score [3] | PBM binding z-score [4] | PBM binding z-score [5] | PBM binding z-score [6] | PBM binding z-score [7] | PBM binding z-score [8]
1 | ATAATGAGGTTAAGATCAGGGAAACAGAATACAT | 0.864 | 2.47 | 1.96 | 1.16 | 2.68 | 2.74 | 1.02 | 0.406
2 | GCTTACGGGTCAAAGGTTATAGCCTGAATAGAAT | 3.15 | 6.87 | 4.5 | 2.7 | 9.3 | 4.01 | -0.0478 | 1.65
3 | GGAACGAGGGCATTCGAGTGGATAGCATGGCGAT | 0.402 | 0.904 | 1.23 | 2.83 | 0.651 | 1.69 | -0.704 | 1.87
4 | TCTAGCAGGCCAGAGGCTCACTCAAGAGGTACGG | -0.995 | -0.48 | -0.695 | -0.462 | -0.277 | -0.767 | -1.59 | -1.07
5 | TCTAGCAGGCCAGTGGGTCACTCAAGAGGTACGG | 1.64 | 1.37 | 1.24 | -0.186 | 1.18 | 0.549 | -0.701 | -0.424
6 | TTACAAAGGTGAAGGTCGTTGATCCCTCTGTAGA | 2.91 | 3.09 | 2.66 | 0.165 | 3.13 | 2.1 | 0.228 | 1.08
7 | CATTCAGGGTCAGCTAGGCCAGAGTAGGGACGGC | 3.59 | 4.64 | 5.03 | 2 | 5.08 | 3.44 | 1.31 | 1.42
